The first assay concerns the target SF3B2 (UniProt Q13435). The conditions noted are these: DSSO, in cells.
Sequence of TMEM109 (Q9BVC6 whole entry): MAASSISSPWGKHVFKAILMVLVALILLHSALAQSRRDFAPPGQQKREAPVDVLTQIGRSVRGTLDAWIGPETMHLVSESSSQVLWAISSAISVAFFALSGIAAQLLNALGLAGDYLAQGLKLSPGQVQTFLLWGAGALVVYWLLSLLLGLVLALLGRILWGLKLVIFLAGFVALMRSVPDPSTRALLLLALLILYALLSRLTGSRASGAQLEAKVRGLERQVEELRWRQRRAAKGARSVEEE
Sequence of ANXA3, P12429 (P12429 whole entry): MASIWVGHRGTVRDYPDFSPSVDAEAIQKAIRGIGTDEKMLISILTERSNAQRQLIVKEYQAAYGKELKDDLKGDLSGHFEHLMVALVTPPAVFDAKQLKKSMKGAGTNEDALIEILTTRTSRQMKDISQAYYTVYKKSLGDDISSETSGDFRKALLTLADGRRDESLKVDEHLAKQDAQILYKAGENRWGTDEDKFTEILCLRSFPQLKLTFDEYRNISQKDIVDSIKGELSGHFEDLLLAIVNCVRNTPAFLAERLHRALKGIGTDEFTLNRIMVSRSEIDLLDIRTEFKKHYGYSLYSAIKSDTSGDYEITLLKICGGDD
Sequence of TMEM43, Q9BTV4 (Q9BTV4 whole entry): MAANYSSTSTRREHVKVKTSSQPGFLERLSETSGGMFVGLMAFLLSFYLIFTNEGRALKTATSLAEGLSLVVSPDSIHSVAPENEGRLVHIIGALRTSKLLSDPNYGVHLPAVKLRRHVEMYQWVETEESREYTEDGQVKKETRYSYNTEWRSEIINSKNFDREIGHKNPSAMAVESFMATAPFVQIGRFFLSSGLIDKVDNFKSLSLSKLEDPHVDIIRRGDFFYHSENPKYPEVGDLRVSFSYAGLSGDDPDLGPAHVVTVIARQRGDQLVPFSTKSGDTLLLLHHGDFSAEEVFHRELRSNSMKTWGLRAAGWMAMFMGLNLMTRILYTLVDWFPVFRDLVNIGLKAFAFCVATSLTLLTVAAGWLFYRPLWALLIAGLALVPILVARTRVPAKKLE
Sequence of HTATSF1, O43719 (O43719 whole entry): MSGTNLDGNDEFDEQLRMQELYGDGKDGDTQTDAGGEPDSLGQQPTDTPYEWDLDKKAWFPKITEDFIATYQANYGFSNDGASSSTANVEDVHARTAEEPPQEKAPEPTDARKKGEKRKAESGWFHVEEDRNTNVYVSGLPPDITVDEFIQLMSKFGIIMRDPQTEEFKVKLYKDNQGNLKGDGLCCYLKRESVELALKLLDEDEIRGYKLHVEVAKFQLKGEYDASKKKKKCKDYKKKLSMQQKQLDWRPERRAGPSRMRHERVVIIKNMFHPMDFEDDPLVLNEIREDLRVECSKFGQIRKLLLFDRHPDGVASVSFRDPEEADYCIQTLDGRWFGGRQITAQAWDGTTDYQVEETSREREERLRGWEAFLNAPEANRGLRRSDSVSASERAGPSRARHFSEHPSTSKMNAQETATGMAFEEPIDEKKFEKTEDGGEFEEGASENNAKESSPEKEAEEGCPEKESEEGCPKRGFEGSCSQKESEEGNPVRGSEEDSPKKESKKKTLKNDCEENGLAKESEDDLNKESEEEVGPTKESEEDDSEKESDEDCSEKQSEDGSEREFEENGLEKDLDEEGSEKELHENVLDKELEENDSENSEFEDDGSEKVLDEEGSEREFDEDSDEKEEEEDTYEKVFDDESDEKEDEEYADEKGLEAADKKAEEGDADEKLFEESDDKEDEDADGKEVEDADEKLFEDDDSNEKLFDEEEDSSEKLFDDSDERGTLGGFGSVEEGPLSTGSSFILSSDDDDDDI
Sequence of SNRPE, P62304 (P62304 whole entry): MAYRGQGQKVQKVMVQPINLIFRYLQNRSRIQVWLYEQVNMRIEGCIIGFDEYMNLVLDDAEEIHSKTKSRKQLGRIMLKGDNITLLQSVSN
Sequence of CANX, P27824 (P27824 whole entry): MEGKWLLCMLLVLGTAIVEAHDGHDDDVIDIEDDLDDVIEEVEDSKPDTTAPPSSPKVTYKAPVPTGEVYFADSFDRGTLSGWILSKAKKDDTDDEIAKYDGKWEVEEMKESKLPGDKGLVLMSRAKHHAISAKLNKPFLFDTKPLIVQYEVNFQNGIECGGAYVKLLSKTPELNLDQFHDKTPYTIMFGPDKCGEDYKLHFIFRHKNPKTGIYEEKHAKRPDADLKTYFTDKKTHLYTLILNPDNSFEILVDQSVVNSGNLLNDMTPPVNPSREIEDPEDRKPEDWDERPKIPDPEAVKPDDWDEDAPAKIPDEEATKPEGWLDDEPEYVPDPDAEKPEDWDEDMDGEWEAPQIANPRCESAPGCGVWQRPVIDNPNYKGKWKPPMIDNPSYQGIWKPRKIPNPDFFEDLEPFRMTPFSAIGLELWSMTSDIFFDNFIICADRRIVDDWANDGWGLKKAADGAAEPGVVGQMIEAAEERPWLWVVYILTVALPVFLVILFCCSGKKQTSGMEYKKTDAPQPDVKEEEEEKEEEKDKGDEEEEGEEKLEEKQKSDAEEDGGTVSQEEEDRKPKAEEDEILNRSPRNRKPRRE
Sequence of ANXA4, P09525 (P09525 whole entry): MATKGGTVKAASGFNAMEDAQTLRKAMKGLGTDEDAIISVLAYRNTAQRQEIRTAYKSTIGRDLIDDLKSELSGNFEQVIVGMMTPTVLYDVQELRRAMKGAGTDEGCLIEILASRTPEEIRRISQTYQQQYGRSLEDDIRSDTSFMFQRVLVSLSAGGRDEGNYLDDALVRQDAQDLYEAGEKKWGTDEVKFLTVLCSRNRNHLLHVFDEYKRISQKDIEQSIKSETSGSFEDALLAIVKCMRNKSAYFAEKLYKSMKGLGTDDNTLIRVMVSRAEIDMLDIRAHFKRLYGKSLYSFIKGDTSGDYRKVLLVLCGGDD
In the case of HTATSF1, O43719, the cross-linked residues entry was “K217 - K543”.

On to SNRPA1, P09661, for which the cross-linked residues result is reported as “K172 - S319”.

On to SNRPE, P62304, for which the cross-linked residues entry is given as “K12 - K352”.

Consider SNRPB, P14678, for which the cross-linked residues entry is “K57 - S319”.

Another assay concerns the target TMEM109 (UniProt Q9BVC6). The settings on record: DSSO, in cells.
Regarding ANXA4, P09525, the cross-linked residues entry was “K57 - K215”.

Regarding ANXA3, P12429, the cross-linked residues entry is reported as “K263 - K215”.

For the substance TMEM43, Q9BTV4, the cross-linked residues result is “K18 - K215”.

For CANX, P27824, the cross-linked residues result was “K516 - K215”.

The record behind these values is publication PMC13423814.
